The values below come from PubChem BioAssay (NCI).

Compounds without any hit were thinned out: in the full panel of roughly 83,000, 20% have a hit.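 Single-concentration screen, 48 h exposure, 96-well plates. Endpoint: percent growth. Below 10 = active.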 Unmarked numbers belong to inactive results. Activity calls are given as the source filed them. *1 amine or outer side, *2 acyl side, *3 side chain or, on linkers, in order; H or OH if unused. Where a SMILES comes first, the peptide text is derived from it. Bridges are numbered along the chain shown (N, C = ends). Roman numbers before positions name the chains, in order. [ ]: non-standard residue; d: D form. Actinocin(1to9) = Cc1c2oc3c(C)ccc(C(=O)[*:2])c3nc-2c(C(=O)[*:1])c(N)c1=O; NMeV = CN[CH](C(=O)O)C(C)C; Sar = CNCC(=O)O

Test systems include T-47D breast; BT-549 breast; MDA-MB-435 melanoma; SW-620 colon; MCF7 breast; HCT-116 colon; KM12 colon; HCC-2998 colon.
What all share (assay): NCI-60 one-dose screen, 48 h (100 = growth as untreated, 0 = no growth, -100 = all killed)
Holding throughout (settings): 10 µM unless noted

Turning to `NC(=S)N/N=C/c1ncccc1O`, the growth in the test on T-47D breast was 25.2%; in the test on BT-549 breast, 35.4%; in the test on MDA-MB-435 melanoma it was 29.6%; in the test with SW-620 colon, 35%; in the test on MCF7 breast it was 6.89% (active); with HCT-116 colon, 5.32% (active). Moreover, in the test on KM12 colon, the growth is 25.9%.
On to `CCCCC(C=O)(C=C=C(C)C)CC` (configuration not stated), for which the growth is 111% in the test on T-47D breast; 103% in the test on BT-549 breast; 99.1% with MDA-MB-435 melanoma; 106% in the test with SW-620 colon; 90.9% in the test on MCF7 breast; 106% in the test with HCT-116 colon. In addition, the growth with KM12 colon was 109%.
Take `CC(C)c1ccc(C(=O)OC2CCCC2)cc1`: the growth was 91.2% with T-47D breast; 97.5% in the test on BT-549 breast; 101% in the test with MDA-MB-435 melanoma; 99.7% in the test on SW-620 colon; 95.7% with MCF7 breast; 92.3% in the test with HCT-116 colon. For the same compound, the growth in the test with HCC-2998 colon was 99%; in the test with KM12 colon, 99.9%.
Take `O=[N+]([O-])CC(O)c1ccccc1` (configuration not stated): the growth was 100% with T-47D breast; 112% in the test on BT-549 breast; 91.1% in the test with MDA-MB-435 melanoma; 105% in the test with SW-620 colon; 81.1% in the test on MCF7 breast; 78.6% with HCT-116 colon. Besides, the results for the growth with HCC-2998 colon and in the test with KM12 colon were 98.9% and 97.4%, respectively.
On to `CCC(C)C1NC(=O)C(NC(=O)c2c3nc4c(C(=O)NC5C(=O)NC(C(C)CC)C(=O)N6CCCC6C(=O)N(C)CC(=O)N(C)C(C(C)C)C(=O)OC5C)ccc(C)c4oc-3c(C)c(=O)c2N)C(C)OC(=O)C(C(C)C)N(C)C(=O)CN(C)C(=O)C2CCCN2C1=O` (configuration not stated) (I: TIP[Sar][NMeV] / II: TIP[Sar][NMeV]; ester I:1-I:C, II:1-II:C; linker I:N-II:N via Actinocin(1to9); configuration not given here), for which the growth with T-47D breast was -8.27% (active); in the test with BT-549 breast, -41.6% (active); in the test on MDA-MB-435 melanoma, -91.1% (active); in the test with SW-620 colon it was -20.8% (active); with MCF7 breast, -26.2% (active); with HCT-116 colon it was 0.361% (active). In addition, the growth in the test with KM12 colon is -25.6% (active).
In the case of `Cc1nnc(N/N=C/c2ccc([N+](=O)[O-])o2)[nH]c1=O`, the growth with T-47D breast was -6.92% (active); in the test on BT-549 breast it was -22.1% (active); in the test on MDA-MB-435 melanoma, 12%; with SW-620 colon, 18.7%; with MCF7 breast it was 3.92% (active); in the test with HCT-116 colon it was 9.54% (active). The growth in the test with KM12 colon was 14.2%.
Turning to `CN(C)c1ccc(/C=C/c2cc[n+](C)c(/C=C/c3ccc(N(C)C)cc3)c2)cc1`, the growth with T-47D breast is -2.17% (active); with BT-549 breast it was 18.9%; with MDA-MB-435 melanoma, -48.7% (active); with SW-620 colon, 9.01% (active); in the test with MCF7 breast, -6.46% (active); in the test on HCT-116 colon, 9.38% (active). Besides, the growth in the test with HCC-2998 colon was 12.4%; in the test on KM12 colon, -55.6% (active).
As to `CCCCCCCCCCCCCCCCSC(=NCC)NCC`, the growth with T-47D breast was 8.09% (active); in the test on BT-549 breast it was 64.4%; with MDA-MB-435 melanoma, -89.7% (active); with SW-620 colon, -71.7% (active); in the test on MCF7 breast, -66.3% (active); in the test with HCT-116 colon it was -94.3% (active). Also, in the test on KM12 colon, the growth is -30.7% (active).
Turning to `NCCCN(CCCN)CCCNCc1c2ccccc2c(CNCCCN(CCCN)CCCN)c2ccccc12`, the growth in the test on T-47D breast was 80.9%; in the test on BT-549 breast it was 103%; in the test on MDA-MB-435 melanoma, 107%; with SW-620 colon it was 100%; with MCF7 breast, 97.1%; in the test with HCT-116 colon it was 90.6%. In addition, the growth in the test with KM12 colon is 97.2%.
For `NC(=S)Nc1ccc2c(c1)Cc1ccccc1-2`, the growth is 81.9% in the test with T-47D breast; 79.4% in the test with BT-549 breast; 110% in the test with MDA-MB-435 melanoma; 94.7% with SW-620 colon; 70.1% with MCF7 breast; 94.8% in the test on HCT-116 colon. Further, the growth in the test with KM12 colon was 95.1%.
Turning to `CCOc1ccc2c(c1)/C(=C\C=C\C1CC(C)C3CC(OCC)CCC3N1CC)CC(C)N2CC` (configuration not stated), the growth in the test on T-47D breast is 9.32% (active); in the test with BT-549 breast, 0.574% (active); in the test with MDA-MB-435 melanoma, -20.6% (active); in the test on SW-620 colon it was 17.1%; in the test on MCF7 breast, 3.06% (active); in the test with HCT-116 colon it was 10.7%. In addition, the growth with HCC-2998 colon is 28.5%; in the test with KM12 colon, 0.998% (active).
As for `NC(=S)N/N=C\c1nccc2c(N)cccc12`, the growth in the test with T-47D breast is 11%; in the test with BT-549 breast, 41%; in the test on MDA-MB-435 melanoma it was 30.3%; in the test with SW-620 colon, 37.2%; in the test on MCF7 breast, 22.1%; with HCT-116 colon it was 19.2%. In addition, the growth with HCC-2998 colon is 44.4%; with KM12 colon it was 26.7%.
For `CC1(C)CCCC2=C1C(=O)N(SC(Cl)(Cl)Cl)C2=O`, the growth with T-47D breast is 66.9%; in the test on BT-549 breast it was 95.8%; with MDA-MB-435 melanoma, 92.1%; with SW-620 colon it was 88%; in the test on MCF7 breast, 67.3%; with HCT-116 colon, 75.5%. The growth with KM12 colon is 101%.
With `COc1ccc2c(c1)c(CC(=O)O)c(C)n2C(=O)c1ccc(Cl)cc1`, the growth in the test with T-47D breast is 107%; with BT-549 breast it was 66.9%; in the test with MDA-MB-435 melanoma, 96.8%; in the test with SW-620 colon it was 98.8%; in the test with MCF7 breast, 83.7%; in the test on HCT-116 colon, 95.2%. The growth is 108% in the test with HCC-2998 colon and 99.2% with KM12 colon.
Take `Cc1nc([N+](=O)[O-])c(Sc2nncc(-c3ccccc3)n2)n1C`: the growth was 15.3% with T-47D breast; 66.6% in the test with BT-549 breast; 76.3% in the test with MDA-MB-435 melanoma; 77.1% in the test with SW-620 colon; 43.8% with MCF7 breast; 53.2% with HCT-116 colon. Further, the growth with HCC-2998 colon was 98.3%; in the test with KM12 colon it was 104%.
As for `O=C(O)c1cccc2cccc(-c3c4ccc(=O)c(O)c-4oc4c(O)c(O)ccc34)c12`, the growth with T-47D breast is 98.9%; with BT-549 breast, 93.8%; with MDA-MB-435 melanoma, 100%; in the test with SW-620 colon, 97.3%; with MCF7 breast it was 101%; in the test with HCT-116 colon it was 91.2%. The growth with HCC-2998 colon is 96.2%; with KM12 colon, 96%.
With `CC1C(c2ccccc2)OCCN1C(=S)Nc1ccc(S(=O)(=O)N2CCCCC2)cc1` (configuration not stated), the growth in the test on T-47D breast is 96.9%; in the test with BT-549 breast, 97.6%; with MDA-MB-435 melanoma, 89.4%; in the test on SW-620 colon it was 87.6%; with MCF7 breast, 91.3%; in the test on HCT-116 colon, 91.8%. In the test on KM12 colon, the growth is 92.1%.
